Source: PubChem BioAssay AID1159580 (chemical genetic matrix, 2015)
Among all 5,500 compounds or so, about 2,000 (36%) were called active. Inconclusive results (about 18%) are left out. Cut-off read from the data, not from the text of the source: active = normalized growth mostly below about 0.91 (no sharp cut-off); inconclusive = no clear call, values can overlap the other calls; inactive = mostly above about 0.92. The list shows a part of the results.

Test: chemical genetic growth profiling, strain panel (AID 1159580);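 note: tested at 20 µM; growth read once vehicle control cultures reached saturation at 30 °C; 1 = growth at the plate median or of vehicle wells; lower values mean less growth of the strain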
Conditions: S. cerevisiae deletion strains, growth OD
[1] = locus YDL101C, strain DUN1, active compounds read low
[2] = locus YHR030C, strain SLT2, active compounds read low
[3] = locus YAR019C, strain CDC15, active compounds read low
[4] = locus YBL105C, strain PKC1, active compounds read low
[5] = locus YBR135W, strain CKS1, active compounds read low
[6] = locus YBR136W, strain MEC1, active compounds read low
[7] = locus YBR160W, strain CDC28, active compounds read low
[8] = locus YDL017W, strain CDC7, active compounds read low
[9] = locus YDL028C, strain MPS1, active compounds read low
[10] = locus YDL108W, strain KIN28, active compounds read low
[11] = locus YDL132W, strain cdc53, active compounds read low
[12] = locus YDL214C, strain PRR2, active compounds read low
[13] = locus YDR052C, strain DBF4, active compounds read low
[14] = locus YDR054C, strain cdc34, active compounds read low
[15] = locus YDR226W, strain ADK1, active compounds read low
[16] = locus YDR477W, strain SNF1, active compounds read low
[17] = locus YER123W, strain YCK3, active compounds read low
[18] = locus YER133W, strain GLC7, active compounds read low
[19] = locus YFL009W, strain cdc4, active compounds read low
[20] = locus YFL029C, strain CAK1, active compounds read low
[21] = locus YFR003C, strain YPI1, active compounds read low
[22] = locus YFR019W, strain FAB1, active compounds read low
[23] = locus YFR028C, strain CDC14, active compounds read low
[24] = locus YGR040W, strain KSS1, active compounds read low
[25] = locus YGR052W, strain FMP48, active compounds read low
[26] = locus YGR092W, strain DBF2, active compounds read low
[27] = locus YHR079C, strain IRE1, active compounds read low
[28] = locus YHR082C, strain KSP1, active compounds read low
[29] = locus YHR205W, strain SCH9, active compounds read low
[30] = locus YIL147C, strain SLN1, active compounds read low
[31] = locus YJL095W, strain BCK1, active compounds read low
[32] = locus YJL128C, strain PBS2, active compounds read low
[33] = locus YJL157C, strain FAR1, active compounds read low
[34] = locus YJR016C, strain ILV3, active compounds read low
[35] = locus YJR066W, strain TOR1 (second series), active compounds read low
[36] = locus YJR066W, strain TOR1, active compounds read low
[37] = locus YKL048C, strain ELM1, active compounds read low
[38] = locus YKL067W, strain YNK1, active compounds read low
[39] = locus YKL101W, strain HSL1, active compounds read low
[40] = locus YKL193C, strain SDS22, active compounds read low
[41] = locus YKL203C, strain TOR2, active compounds read low
[42] = locus YLR113W, strain HOG1, active compounds read low
[43] = locus YLR133W, strain CKI1, active compounds read low
[44] = locus YLR403W, strain SFP1, active compounds read low
[45] = locus YML070W, strain DAK1, active compounds read low
[46] = locus YMR001C, strain CDC5, active compounds read low
[47] = locus YMR205C, strain PFK2 (second series), active compounds read low
[48] = locus YMR277W, strain FCP1, active compounds read low
[49] = locus YNL006W, strain LST8, active compounds read low
[50] = locus YNL020C, strain ARK1, active compounds read low
[51] = locus YNL161W, strain CBK1, active compounds read low
[52] = locus YNL183C, strain NPR1, active compounds read low
[53] = locus YNL207W, strain RIO2, active compounds read low
[54] = locus YNL222W, strain SSU72, active compounds read low
[55] = locus YNL307C, strain MCK1 (second series), active compounds read low
[56] = locus YOL078W, strain AVO1, active compounds read low
[57] = locus YOL136C, strain PFK27, active compounds read low
[58] = locus YOR061W, strain CKA2, active compounds read low
[59] = locus YOR119C, strain RIO1, active compounds read low
[60] = locus YOR231W, strain MKK1, active compounds read low
[61] = locus YOR329C, strain SCD5, active compounds read low
[62] = locus YPL031C, strain PHO85, active compounds read low
[63] = locus YPL153C, strain RAD53, active compounds read low
[64] = locus YPL204W, strain HRR25, active compounds read low
[65] = locus YPL209C, strain IPL1, active compounds read low
[66] = locus YPL256C, strain CLN2, active compounds read low
[67] = locus YPR025C, strain CCL1, active compounds read low
[68] = locus YPR106W, strain ISR1, active compounds read low
[69] = locus YPR111W, strain DBF20, active compounds read low
[70] = strain NNK1, active compounds read low
[71] = strain TSCII, active compounds read low

Measured: normalized growth

COC(=O)C1=C(Nc2ccc(Cl)cc2)CSC1
inactive: locus YAL013W, strain DEP1, active compounds read low 0.956 | locus YBR229C, strain ROT2, active compounds read low 0.967 | locus YCL061C, strain MRC1, active compounds read low 0.959 | [1] 0.941 | locus YDR150W, strain NUM1, active compounds read low 0.929 | locus YGR078C, strain PAC10, active compounds read low 0.949 | locus YHR087W, strain rtc3, active compounds read low 0.962 | locus YJR075W, strain HOC1, active compounds read low 0.911 | locus YLR058C, strain SHM2 (second series), active compounds read low 0.969 | locus YMR219W, strain ESC1, active compounds read low 0.972 | locus YMR263W, strain SAP30, active compounds read low 0.953 | locus YNL153C, strain GIM3, active compounds read low 0.965 | locus YNL322C, strain KRE1, active compounds read low 0.97 | locus YPL055C, strain LGE1, active compounds read low 0.811
active: locus YDL134C, strain PPH21, active compounds read low 0.773 | locus YEL061C, strain CIN8, active compounds read low 0.771 | [2] 0.203 | locus YJL187C, strain SWE1, active compounds read low 0.902 | locus YKL190W, strain CNB1, active compounds read low 0.834 | locus YLR039C, strain RIC1, active compounds read low 0.455 | locus YLR085C, strain ARP6, active compounds read low 0.368 | locus YLR262C, strain YPT6, active compounds read low 0.468 | locus YML094W, strain GIM5, active compounds read low 0.833 | locus YMR307W, strain GAS1, active compounds read low 0.417 | locus YNL298W, strain CLA4 (second series), active compounds read low 0.676 | locus YNR030W, strain Alg12, active compounds read low 0.759 | locus YOL006C, strain TOP1, active compounds read low 0.522 | locus YPL241C, strain CIN2, active compounds read low 0.742 | locus YPR135W, strain CTF4, active compounds read low 0.314

Fc1ccc(N/N=C\Cc2nnnn2-c2ccccc2)c(F)c1
active: [12] 0.554 | [16] 0.332 | [17] 0.283 | [18] 0.592 | [22] 0.414 | [24] 0.478 | [25] 0.302 | [26] 0.122 | [2] 0.387 | [27] 0.366 | [28] 0.571 | [31] 0.16 | [33] 0.519 | [35] 0.246 | [36] 0.356 | [37] 0.55 | [38] 0.427 | [39] 0.341 | [41] 0.481 | [42] 0.426 | [43] 0.55 | [44] 0.429 | [45] 0.249 | [47] 0.646 | [50] 0.536 | [52] 0.358 | [55] 0.189 | [57] 0.385 | [58] 0.222 | [59] 0.408 | [60] 0.328 | [62] 0.315 | [63] 0.359 | [64] 0.406 | [66] 0.537
inactive: [3] 0.957 | [4] 0.951 | [5] 0.947 | [6] 0.952 | [7] 0.961 | [8] 0.956 | [9] 0.955 | [1] 0.967 | [10] 0.948 | [11] 0.952 | [13] 0.946 | [14] 0.904 | [15] 0.95 | [19] 0.954 | [20] 0.955 | [21] 0.955 | [23] 0.953 | [29] 0.622 | [30] 0.958 | [32] 0.963 | [34] 0.973 | [40] 0.954 | [46] 0.951 | [48] 0.952 | [49] 0.962 | [51] 0.954 | [53] 0.952 | [54] 0.954 | [56] 0.947 | [61] 0.964 | [65] 0.958 | [67] 0.956 | [68] 0.976 | [69] 0.97 | [70] 0.971 | [71] 0.945

Clc1ccccc1N/N=C\Cc1nnnn1-c1ccccc1
active: [26] 0.282 | [58] 0.567
inactive: [3] 0.982 | [4] 0.966 | [5] 0.962 | [6] 0.966 | [7] 0.97 | [8] 0.98 | [9] 0.972 | [1] 0.976 | [10] 0.974 | [11] 0.953 | [12] 0.904 | [13] 0.974 | [14] 0.96 | [15] 0.972 | [16] 0.898 | [17] 0.729 | [18] 0.91 | [19] 0.965 | [20] 0.966 | [21] 0.97 | [22] 0.831 | [23] 0.957 | [24] 0.91 | [25] 0.827 | [2] 0.924 | [27] 0.85 | [28] 0.951 | [29] 0.863 | [30] 0.971 | [31] 0.716 | [32] 0.951 | [33] 0.893 | [34] 0.96 | [35] 0.774 | [36] 0.888 | [37] 0.92 | [38] 0.89 | [39] 0.889 | [40] 0.966 | [41] 0.929 | [42] 0.923 | [43] 0.888 | [44] 0.814 | [45] 0.787 | [46] 0.967 | [47] 0.92 | [48] 0.969 | [49] 0.98 | [50] 0.878 | [51] 0.974 | [52] 0.89 | [53] 0.958 | [54] 0.973 | [55] 0.669 | [56] 0.962 | [57] 0.795 | [59] 0.924 | [60] 0.845 | [61] 0.971 | [62] 0.853 | [63] 0.832 | [64] 0.818 | [65] 0.967 | [66] 0.99 | [67] 0.973 | [68] 0.98 | [69] 0.963 | [70] 0.992 | [71] 0.963
